Results taken from PubChem BioAssay AID1159580 (chemical genetic matrix, 2015).
The campaign covered roughly 5,500 compounds. About 2,000 (36%) were called active. Roughly 18% stayed inconclusive and do not appear here. Rule as the data show it: active = normalized growth mostly below about 0.91 (no sharp cut-off); inconclusive = no clear call, values can overlap the other calls; inactive = mostly above about 0.92. The list shows a part of the results.

Assay: chemical genetic growth profiling, strain panel (AID 1159580);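 also: tested at 20 µM; growth read once vehicle control cultures reached saturation at 30 °C; 1 = growth at the plate median or of vehicle wells; lower values mean less growth of the strain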
Conditions: growth OD

Measured: normalized growth

CC1(C)C2CC[C@]3(C)C(C(=O)C=C4[C@H]5C[C@@](C)(C(=O)O)CC[C@]5(C)CC[C@]43C)[C@@]2(C)CC[C@@H]1O (some centres not stated)
active: S. cerevisiae deletion strains, locus YLL001W, strain dnm1, hits give low values 0.867 | S. cerevisiae deletion strains, locus YLR027C, strain aat2, hits give low values 0.899 | S. cerevisiae deletion strains, locus YLR262C, strain YPT6 (second series), hits give low values 0.702 | S. cerevisiae deletion strains, locus YLR320W, strain mms22, hits give low values 0.871 | S. cerevisiae deletion strains, locus YMR205C, strain PFK2, hits give low values 0.843 | S. cerevisiae deletion strains, locus YNL071W, strain lat1, hits give low values 0.603 | S. cerevisiae deletion strains, locus YOR070C, strain gyp1, hits give low values 0.905 | S. cerevisiae deletion strains, locus YOR106W, strain vam3, hits give low values 0.76 | S. cerevisiae deletion strains, locus YOR270C, strain vph1, hits give low values 0.638 | S. cerevisiae deletion strains, locus YPL051W, strain arl3, hits give low values 0.892 | S. cerevisiae deletion strains, locus YPL078C, strain atp4, hits give low values 0.869 | S. cerevisiae deletion strains, locus YPL106C, strain sse1, hits give low values 1.17 [resistant]
inactive: S. cerevisiae deletion strains, locus YJR075W, strain HOC1, hits give low values 1.05 | S. cerevisiae deletion strains, locus YKL009W, strain mrt4, hits give low values 0.921 | S. cerevisiae deletion strains, locus YKL068W, hits give low values 1.02 | S. cerevisiae deletion strains, locus YKL085W, strain MDH1 (second series), hits give low values 1.02 | S. cerevisiae deletion strains, locus YKL085W, strain MDH1, hits give low values 1.02 | S. cerevisiae deletion strains, locus YKL160W, strain elf1, hits give low values 0.95 | S. cerevisiae deletion strains, locus YKL190W, strain CNB1, hits give low values 1.04 | S. cerevisiae deletion strains, locus YKR001C, strain vps1, hits give low values 0.996 | S. cerevisiae deletion strains, locus YKR026C, strain gcn3, hits give low values 1.03 | S. cerevisiae deletion strains, locus YKR091W, strain srl3, hits give low values 1.01 | S. cerevisiae deletion strains, locus YLL026W, hits give low values 0.979 | S. cerevisiae deletion strains, locus YLL041C, strain sdh2, hits give low values 1.01 | S. cerevisiae deletion strains, locus YLR039C, strain RIC1, hits give low values 1.1 | S. cerevisiae deletion strains, locus YLR058C, strain SHM2, hits give low values 1.03 | S. cerevisiae deletion strains, locus YLR102C, strain apc9, hits give low values 1.01 | S. cerevisiae deletion strains, locus YLR113W, strain HOG1, hits give low values 1.01 | S. cerevisiae deletion strains, locus YLR221C, strain rsa3, hits give low values 0.917 | S. cerevisiae deletion strains, locus YLR258W, strain gsy2, hits give low values 0.953 | S. cerevisiae deletion strains, locus YLR262C, strain YPT6, hits give low values 1.04 | S. cerevisiae deletion strains, locus YLR268W, strain sec22, hits give low values 0.944 | S. cerevisiae deletion strains, locus YLR330W, strain CHS5, hits give low values 1.04 | S. cerevisiae deletion strains, locus YLR342W, strain FKS1 (second series), hits give low values 1.03 | S. cerevisiae deletion strains, locus YLR342W, strain FKS1, hits give low values 1.01 | S. cerevisiae deletion strains, locus YLR357W, strain rsc2, hits give low values 1.05 | S. cerevisiae deletion strains, locus YLR370C, strain arc18, hits give low values 1.01 | S. cerevisiae deletion strains, locus YLR371W, strain rom2, hits give low values 1 | S. cerevisiae deletion strains, locus YLR384C, strain iki3, hits give low values 1.02 | S. cerevisiae deletion strains, locus YLR418C, strain cdc73, hits give low values 1.03 | S. cerevisiae deletion strains, locus YML016C, strain PPZ1, hits give low values 1.05 | S. cerevisiae deletion strains, locus YML032C, strain rad52, hits give low values 0.991 | S. cerevisiae deletion strains, locus YML120C, strain ndi1, hits give low values 0.993 | S. cerevisiae deletion strains, locus YML124C, strain tub3, hits give low values 1.02 | S. cerevisiae deletion strains, locus YMR058W, strain fet3, hits give low values 0.984 | S. cerevisiae deletion strains, locus YMR078C, strain ctf18, hits give low values 1.01 | S. cerevisiae deletion strains, locus YMR125W, strain sto1, hits give low values 1.02 | S. cerevisiae deletion strains, locus YMR129W, hits give low values 1.01 | S. cerevisiae deletion strains, locus YMR223W, strain ubp8, hits give low values 0.994 | S. cerevisiae deletion strains, locus YMR231W, strain pep5, hits give low values 0.984 | S. cerevisiae deletion strains, locus YMR263W, strain SAP30, hits give low values 1.03 | S. cerevisiae deletion strains, locus YMR307W, strain GAS1, hits give low values 1.02 | S. cerevisiae deletion strains, locus YNL067W, strain RPL9B, hits give low values 0.98 | S. cerevisiae deletion strains, locus YNL128W, strain TEP1, hits give low values 1.04 | S. cerevisiae deletion strains, locus YNL153C, strain GIM3, hits give low values 0.982 | S. cerevisiae deletion strains, locus YNL183C, strain NPR1, hits give low values 0.946 | S. cerevisiae deletion strains, locus YNL209W, strain ssb2, hits give low values 0.971 | S. cerevisiae deletion strains, locus YNL233W, strain BNI4, hits give low values 1.03 | S. cerevisiae deletion strains, locus YNL248C, strain rpa49, hits give low values 0.926 | S. cerevisiae deletion strains, locus YNL250W, strain rad50, hits give low values 1.01 | S. cerevisiae deletion strains, locus YNL271C, strain bni1, hits give low values 1.01 | S. cerevisiae deletion strains, locus YNL298W, strain CLA4, hits give low values 0.965 | S. cerevisiae deletion strains, locus YNL307C, strain MCK1, hits give low values 1.02 | S. cerevisiae deletion strains, locus YNL322C, strain KRE1 (second series), hits give low values 1.01 | S. cerevisiae deletion strains, locus YNL322C, strain KRE1, hits give low values 1.05 | S. cerevisiae deletion strains, locus YNR049C, strain mso1, hits give low values 1.01 | S. cerevisiae deletion strains, locus YNR052C, strain pop2, hits give low values 0.999 | S. cerevisiae deletion strains, locus YOL006C, strain TOP1, hits give low values 1.09 | S. cerevisiae deletion strains, locus YOL012C, strain htz1 1.33 | S. cerevisiae deletion strains, locus YOL147C, strain pex11, hits give low values 1.02 | S. cerevisiae deletion strains, locus YOR001W, strain rrp6, hits give low values 1.01 | S. cerevisiae deletion strains, locus YOR061W, strain CKA2, hits give low values 1.04 | S. cerevisiae deletion strains, locus YOR069W, strain VPS5, hits give low values 1.04 | S. cerevisiae deletion strains, locus YOR080W, strain dia2, hits give low values 1.02 | S. cerevisiae deletion strains, locus YOR083W, strain WHI5, hits give low values 0.915 | S. cerevisiae deletion strains, locus YOR136W, strain idh2, hits give low values 1.01 | S. cerevisiae deletion strains, locus YOR144C, strain elg1, hits give low values 1.02 | S. cerevisiae deletion strains, locus YOR184W, strain ser1, hits give low values 0.898 | S. cerevisiae deletion strains, locus YOR231W, strain MKK1, hits give low values 1 | S. cerevisiae deletion strains, locus YOR265W, strain rbl2, hits give low values 0.995 | S. cerevisiae deletion strains, locus YOR290C, strain snf2, hits give low values 0.944 | S. cerevisiae deletion strains, locus YOR316C, strain cot1, hits give low values 1.01 | S. cerevisiae deletion strains, locus YPL055C, strain LGE1, hits give low values 1.05 | S. cerevisiae deletion strains, locus YPL240C, strain hsp82, hits give low values 0.97 | S. cerevisiae deletion strains, locus YPL241C, strain CIN2, hits give low values 1.05 | S. cerevisiae deletion strains, locus YPL256C, strain CLN2, hits give low values 1.03 | S. cerevisiae deletion strains, locus YPR119W, strain clb2, hits give low values 1.02 | S. cerevisiae deletion strains, locus YPR141C, strain kar3, hits give low values 1.02 | S. cerevisiae deletion strains, locus YPR163C, strain tif3, hits give low values 1.02 | S. cerevisiae deletion strains, locus YPR167C, strain met16, hits give low values 1.02 | S. cerevisiae deletion strains, strain wtn01, hits give low values 0.976 | S. cerevisiae strains, strain wild type, hits give low values 1.02
